# Inconclusive results are not listed. Where a call stands in place of a potency, no number is given. Active and inactive are the calls of the source. Calls follow the shape of the dose curve; as a rule, active = well fitted cell-killing curve with a large enough effect; inconclusive = small, poorly fitted or top-dose-only effect; inactive = no such curve, though single readings can be large or run the other way.
# Assay: qHTS of pediatric cancer cell lines to identify multiple opportunities for drug repurposing: Primary screen for Rh30 cells (AID 1347107); also: nearly all actives have a fitted effect of over 75% in size
# Conditions: Rh30 rhabdomyosarcoma viability, CellTiter-Glo luminescence, 48 h; series mostly up to 46 µM
# Method in brief: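 Cells (500-1,000/well) in growth media were settled 5 h at 37 degrees C, then given compounds for 48 h. Viability was read as CellTiter-Glo luminescence. Primary runs used MIPE at 11 points (0.78 nM-46 µM) and NPC at 8 points (0.59 nM-46 µM); follow-ups used 11 points.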
row,Structure (SMILES),Potency
1,CC(=O)[C@H]1CC[C@H]2[C@@H]3C[C@H](C)C4=CC(=O)CC[C@]4(C)[C@H]3[C@@H](O)C[C@]12C,inactive
2,C[C@@H]1CN(CCCn2c3ccccc3c3ccccc32)C[C@H](C)N1,inactive
3,NC(CO)(CO)CO,inactive
4,CC(=O)CC(c1ccc([N+](=O)[O-])cc1)c1c(O)c2ccccc2oc1=O (stereo not given),inactive
5,C[C@]12CCC(=O)C=C1CC[C@H]1[C@@H]3CC[C@](O)(C(=O)CO)[C@@]3(C)C[C@H](O)[C@@]12F,inactive
6,C[C@H]1C[C@H]2[C@@H]3CCC4=CC(=O)C=C[C@]4(C)[C@@]3(Cl)[C@@H](O)C[C@]2(C)[C@@]1(O)C(=O)CO,inactive
7,COc1ccc(OC)c(C(O)CNC(=O)CN)c1 (stereo not given),inactive
8,CCCC(=O)O[C@]1(C(=O)CO)CC[C@H]2[C@@H]3CCC4=CC(=O)CC[C@]4(C)[C@H]3[C@@H](O)C[C@@]21C,inactive
9,c1ccc(CNCCNCc2ccccc2)cc1,inactive
10,C[C@]12C=CC(=O)C=C1[C@@H](F)C[C@@H]1[C@@H]2[C@@H](O)C[C@@]2(C)[C@H]1CC[C@]2(O)C(=O)CO,inactive
11,CCCCOc1ccc(OCCCN2CCOCC2)cc1,inactive
12,O=C(CCCN1CCC(O)(c2ccc(Br)cc2)CC1)c1ccc(F)cc1,inactive
13,CCOc1ccc2nc3cc(N)ccc3c(N)c2c1,inactive
14,CC(=O)OCC(=O)[C@@]12OC(C)(C)O[C@@H]1C[C@H]1[C@@H]3C[C@H](F)C4=CC(=O)C=C[C@]4(C)[C@@]3(F)[C@@H](O)C[C@@]12C,inactive
15,CCCCC(=O)O[C@]1(C(=O)CO)CC[C@H]2[C@@H]3CCC4=CC(=O)CC[C@]4(C)[C@H]3[C@@H](O)C[C@@]21C,inactive
16,CCC(C(=O)OCCN(CC)CC)c1ccccc1 (stereo not given),inactive
17,C=C1C[C@H]2[C@@H]3C=C(C)C4=CC(=O)CC[C@]4(C)[C@H]3CC[C@]2(C)[C@@]1(OC(C)=O)C(C)=O,inactive
18,CC(=O)OCC(=O)[C@@]1(O)[C@H](C)C[C@H]2[C@@H]3CCC4=CC(=O)C=C[C@]4(C)[C@@]3(F)[C@@H](O)C[C@@]21C,inactive

row,Structure (SMILES),Potency
1,Cc1ncc(CSSCc2cnc(C)c(O)c2CO)c(CO)c1O,inactive
2,COc1cccc2c1C(=O)c1c(O)c3c(c(O)c1C2=O)C[C@@](O)(C(=O)CO)C[C@@H]3O[C@H]1C[C@H](N)[C@H](O)[C@H](C)O1,inactive
3,C[C@]12C=CC(=O)C=C1CC[C@@H]1[C@@H]2[C@@H](O)C[C@@]2(C)[C@H]1CC[C@]2(O)C(=O)CO,inactive
4,O=C1[C@H]2CCCC[C@H]2C(=O)N1CCCCN1CCN(c2nsc3ccccc23)CC1,inactive
5,CN=C(NC#N)Nc1ccc(C2=NNC(=O)CC2C)cc1 (stereo not given),inactive
6,CC(=O)OCC(=O)[C@@]1(O)CC[C@H]2[C@@H]3CCC4=CC(=O)C=C[C@]4(C)[C@H]3[C@@H](O)C[C@@]21C,inactive
7,CCCCCCCCCCCCCCNCCO,inactive
8,COCc1c(C(C)C)nc(C(C)C)c(/C=C/[C@@H](O)C[C@@H](O)CC(=O)O)c1-c1ccc(F)cc1,inactive
9,CC1(C)OC[C@@H](COC(=O)CCc2ccc(OC[C@@H](O)CNCCNC(=O)N3CCOCC3)cc2)O1,inactive
10,NC(=O)CC[C@@H]1NC(=O)[C@H](Cc2ccccc2)NC(=O)[C@H](Cc2ccc(O)cc2)NC(=O)CCSSC[C@@H](C(=O)N2CCC[C@H]2C(=O)N[C@@H](CCCN=C(N)N)C(=O)NCC(N)=O)NC(=O)[C@H](CC(N)=O)NC1=O,inactive
11,C=C1C(=C/C=C2\CCC[C@]3(C)[C@@H]([C@H](C)/C=C/[C@@H](O)C4CC4)CC[C@@H]23)C[C@@H](O)C[C@@H]1O,inactive
12,CC1(C)O[C@@H]2C[C@H]3[C@@H]4C[C@H](F)C5=CC(=O)CC[C@]5(C)[C@H]4[C@@H](O)C[C@]3(C)[C@]2(C(=O)CO)O1,inactive
13,CN1CCN(C(c2ccccc2)c2ccccc2)CC1,inactive
14,CC(=O)Oc1ccc(C(c2ccc(OC(C)=O)cc2)c2ccccn2)cc1,inactive
15,CC(=O)Oc1ccc2c(c1)CC[C@@H]1[C@@H]2CC[C@]2(C)[C@@H](O)CC[C@@H]12,inactive
16,C[C@@H]1C[C@H]2[C@@H]3C[C@H](F)C4=CC(=O)C(Cl)=C[C@]4(C)[C@@]3(F)[C@@H](O)C[C@]2(C)[C@@]1(O)C(=O)CO,inactive
17,C[C@@H]1C[C@H]2[C@@H]3CCC4=CC(=O)C=C[C@]4(C)[C@@]3(F)[C@@H](O)C[C@]2(C)[C@H]1C(=O)CO,inactive
18,CN(C)CC/C=C1\c2ccccc2Sc2ccc(Cl)cc21,inactive

# Assay: qHTS of pediatric cancer cell lines to identify multiple opportunities for drug repurposing: Primary screen for Rh41 cells (AID 1347108); also: nearly all actives have a fitted effect of over 70% in size; also: potency is read from the fitted curve at half-maximal effect
# Conditions: Rh41 rhabdomyosarcoma viability, CellTiter-Glo luminescence, 48 h; series mostly up to 46 µM
# Method in brief: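 Plated cells (500-1,000 per well, growth media) were allowed to settle for 5 hours, treated with compound dilutions for 48 hours, then lysed with CellTiter-Glo for 15 min at room temperature before luminescence reading.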
row,Structure (SMILES),Potency
1,CC(=O)[C@H]1CC[C@H]2[C@@H]3C[C@H](C)C4=CC(=O)CC[C@]4(C)[C@H]3[C@@H](O)C[C@]12C,inactive
2,C[C@@H]1CN(CCCn2c3ccccc3c3ccccc32)C[C@H](C)N1,inactive
3,NC(CO)(CO)CO,inactive
4,CC(=O)CC(c1ccc([N+](=O)[O-])cc1)c1c(O)c2ccccc2oc1=O (stereo not given),inactive
5,C[C@]12CCC(=O)C=C1CC[C@H]1[C@@H]3CC[C@](O)(C(=O)CO)[C@@]3(C)C[C@H](O)[C@@]12F,inactive
6,C[C@H]1C[C@H]2[C@@H]3CCC4=CC(=O)C=C[C@]4(C)[C@@]3(Cl)[C@@H](O)C[C@]2(C)[C@@]1(O)C(=O)CO,inactive
7,COc1ccc(OC)c(C(O)CNC(=O)CN)c1 (stereo not given),inactive
8,CCCC(=O)O[C@]1(C(=O)CO)CC[C@H]2[C@@H]3CCC4=CC(=O)CC[C@]4(C)[C@H]3[C@@H](O)C[C@@]21C,inactive
9,c1ccc(CNCCNCc2ccccc2)cc1,inactive
10,C[C@]12C=CC(=O)C=C1[C@@H](F)C[C@@H]1[C@@H]2[C@@H](O)C[C@@]2(C)[C@H]1CC[C@]2(O)C(=O)CO,inactive
11,CCCCOc1ccc(OCCCN2CCOCC2)cc1,inactive
12,O=C(CCCN1CCC(O)(c2ccc(Br)cc2)CC1)c1ccc(F)cc1,inactive
13,CCOc1ccc2nc3cc(N)ccc3c(N)c2c1,18800 nM (active)
14,CC(=O)OCC(=O)[C@@]12OC(C)(C)O[C@@H]1C[C@H]1[C@@H]3C[C@H](F)C4=CC(=O)C=C[C@]4(C)[C@@]3(F)[C@@H](O)C[C@@]12C,inactive
15,CCCCC(=O)O[C@]1(C(=O)CO)CC[C@H]2[C@@H]3CCC4=CC(=O)CC[C@]4(C)[C@H]3[C@@H](O)C[C@@]21C,inactive
16,CCC(C(=O)OCCN(CC)CC)c1ccccc1 (stereo not given),inactive
17,C=C1C[C@H]2[C@@H]3C=C(C)C4=CC(=O)CC[C@]4(C)[C@H]3CC[C@]2(C)[C@@]1(OC(C)=O)C(C)=O,inactive

row,Structure (SMILES),Potency
1,CC(=O)OCC(=O)[C@@]1(O)[C@H](C)C[C@H]2[C@@H]3CCC4=CC(=O)C=C[C@]4(C)[C@@]3(F)[C@@H](O)C[C@@]21C,inactive
2,Cc1ncc(CSSCc2cnc(C)c(O)c2CO)c(CO)c1O,inactive
3,COc1cccc2c1C(=O)c1c(O)c3c(c(O)c1C2=O)C[C@@](O)(C(=O)CO)C[C@@H]3O[C@H]1C[C@H](N)[C@H](O)[C@H](C)O1,1680 nM (active)
4,C[C@]12C=CC(=O)C=C1CC[C@@H]1[C@@H]2[C@@H](O)C[C@@]2(C)[C@H]1CC[C@]2(O)C(=O)CO,inactive
5,CN=C(NC#N)Nc1ccc(C2=NNC(=O)CC2C)cc1 (stereo not given),inactive
6,CC(=O)OCC(=O)[C@@]1(O)CC[C@H]2[C@@H]3CCC4=CC(=O)C=C[C@]4(C)[C@H]3[C@@H](O)C[C@@]21C,inactive
7,CCCCCCCCCCCCCCNCCO,inactive
8,CC1(C)OC[C@@H](COC(=O)CCc2ccc(OC[C@@H](O)CNCCNC(=O)N3CCOCC3)cc2)O1,inactive
9,NC(=O)CC[C@@H]1NC(=O)[C@H](Cc2ccccc2)NC(=O)[C@H](Cc2ccc(O)cc2)NC(=O)CCSSC[C@@H](C(=O)N2CCC[C@H]2C(=O)N[C@@H](CCCN=C(N)N)C(=O)NCC(N)=O)NC(=O)[C@H](CC(N)=O)NC1=O,inactive
10,C=C1C(=C/C=C2\CCC[C@]3(C)[C@@H]([C@H](C)/C=C/[C@@H](O)C4CC4)CC[C@@H]23)C[C@@H](O)C[C@@H]1O,inactive
11,CC1(C)O[C@@H]2C[C@H]3[C@@H]4C[C@H](F)C5=CC(=O)CC[C@]5(C)[C@H]4[C@@H](O)C[C@]3(C)[C@]2(C(=O)CO)O1,inactive
12,CN1CCN(C(c2ccccc2)c2ccccc2)CC1,inactive
13,CC(=O)Oc1ccc(C(c2ccc(OC(C)=O)cc2)c2ccccn2)cc1,inactive
14,CC(=O)Oc1ccc2c(c1)CC[C@@H]1[C@@H]2CC[C@]2(C)[C@@H](O)CC[C@@H]12,inactive
15,C[C@@H]1C[C@H]2[C@@H]3C[C@H](F)C4=CC(=O)C(Cl)=C[C@]4(C)[C@@]3(F)[C@@H](O)C[C@]2(C)[C@@]1(O)C(=O)CO,inactive
16,C[C@@H]1C[C@H]2[C@@H]3CCC4=CC(=O)C=C[C@]4(C)[C@@]3(F)[C@@H](O)C[C@]2(C)[C@H]1C(=O)CO,inactive
17,CN(C)C(=S)SC(=S)N(C)C,944 nM (active)

# Reference: PubChem BioAssay (NCATS)
